Results from PubChem BioAssay (NCI).
This is part of a sample that, as a whole, favours compounds with a hit. Of some 83,000 tested, about 20% had one in any assay.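 Interpretation: 100, growth as untreated; towards 0, rising growth inhibition; 0, no net growth; 0 to -100, cell death. Compounds scoring below 10 were considered active.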 Calls of active or inactive are those of the source.

Legend:
Test in all cases: NCI-60 one-dose screen, 48 h (100 = growth as untreated, 0 = no growth, -100 = all killed)
Conditions in all cases: 10 µM unless noted
[1] = tested on: SR leukemia
[2] = tested on: OVCAR-8 ovarian
[3] = tested on: OVCAR-5 ovarian
[4] = tested on: OVCAR-4 ovarian
[5] = tested on: SK-OV-3 ovarian
[6] = tested on: IGROV1 ovarian
[7] = tested on: OVCAR-3 ovarian
[8] = tested on: HS 578T breast
[9] = tested on: NCI/ADR-RES ovarian
[10] = tested on: BT-549 breast
[11] = tested on: MDA-MB-435 melanoma
[12] = tested on: SW-620 colon
[13] = tested on: MCF7 breast
[14] = tested on: HCT-116 colon
[15] = tested on: HCC-2998 colon
[16] = tested on: KM12 colon
[17] = tested on: T-47D breast
[18] = tested on: RPMI-8226 leukemia

Measured: growth

CCOC(=O)C1CCNC(=O)C1=O (stereo unspecified)
inactive: [1] 88.9% | [2] 110% | [3] 104% | [4] 119% | [5] 117% | [6] 130% | [7] 122% | [8] 119% | [9] 105% | [10] 107% | [11] 113% | [12] 108% | [13] 107% | [14] 107% | [15] 104% | [16] 109%

COc1ccc(S(=O)(=O)NCCCNc2nccc(-n3ccc4cccnc43)n2)cc1
inactive: [1] 90.7% | [2] 92.7% | [3] 100% | [4] 81.5% | [5] 119% | [6] 103% | [7] 98.8% | [9] 91.1% | [17] 78.2% | [11] 98.4% | [12] 113% | [13] 98.7% | [14] 105% | [15] 111% | [16] 94.6%

Cc1ccc(C(=O)NCCCNc2nccc(-n3ccc4cccnc43)n2)cc1
inactive: [1] 92.7% | [2] 100% | [3] 89.8% | [4] 96.3% | [5] 106% | [6] 88.6% | [7] 105% | [8] 101% | [9] 92.3% | [17] 90.6% | [11] 104% | [12] 109% | [13] 103% | [14] 93.7% | [15] 109% | [16] 103%

CC(C)(C)n1cc(-c2ccnc(NCCCNS(=O)(=O)c3ccc(F)cc3)c2)c(-c2cccc(O)c2)n1
inactive: [1] 13.8% | [2] 51.5% | [3] 65% | [4] 53.9% | [5] 83.8% | [6] 51.1% | [9] 53% | [17] 31.2% | [11] 58.6% | [13] 16.7% | [14] 32% | [16] 28.2%
active: [12] 8.4% | [15] 9.22%

Nc1nc(Nc2cc(Cl)cc(Cl)c2)nn1S(=O)(=O)c1ccc2ccccc2c1
inactive: [1] 46.3% | [2] 40.6% | [3] 68.3% | [4] 72.5% | [5] 59.5% | [6] 20.3% | [7] 60.1% | [8] 40.5% | [9] 37.1% | [17] 46% | [10] 90.7% | [11] 77.5% | [12] 67.6% | [13] 32.8% | [14] 33.5% | [15] 68.3% | [16] 21.9%

O=[N+]([O-])c1cc(S(=O)(=O)Oc2ccccc2)ccc1Cl
inactive: [2] 40.7% | [3] 66.8% | [5] 102% | [9] 46.6% | [10] 30.2% | [11] 19.1% | [12] 23.5%
active: [1] 1.34% | [4] -28.4% | [6] -78.2% | [7] -94.7% | [13] -64.3% | [14] -54.8% | [15] -77.9% | [16] -71.8%

C=C1CCC2C(C)(CO)C(O)CCC2(C)C1C/C=C1/C(=O)OCC1O/C=C/c1ccccc1 (stereo unspecified)
inactive: [1] 27.6% | [2] 55.3% | [3] 93.5% | [4] 62.7% | [5] 125% | [6] 84.1% | [7] 75.7% | [8] 96.3% | [9] 73.9% | [17] 33.4% | [11] 75.8% | [13] 32.6% | [14] 58.5% | [15] 101% | [16] 74.8%
active: [12] 5.82%

COc1ccc2[nH]c(=O)c(/C=N/Nc3nc(-c4ccccc4)cs3)c(O)c2c1
inactive: [1] 56.2% | [2] 55.1% | [3] 85.6% | [4] 47.9% | [5] 76.8% | [6] 70.3% | [7] 24.2% | [8] 112% | [9] 37.7% | [17] 72.6% | [10] 60.8% | [11] 79.3% | [12] 67.2% | [13] 67.2% | [14] 50.8% | [15] 77.6% | [16] 69.3%

c1cc(C2=N[C@@H]3c4ccccc4C[C@@H]3O2)nc(C2=N[C@@H]3c4ccccc4C[C@@H]3O2)c1
inactive: [1] 101% | [2] 106% | [3] 98.3% | [4] 99.6% | [5] 117% | [6] 104% | [7] 109% | [8] 98.2% | [9] 98.7% | [17] 101% | [11] 104% | [12] 107% | [13] 88.1% | [14] 103% | [15] 104% | [16] 103%

CC(C)(C)n1cc(-c2ccnc(NCCNS(=O)(=O)c3ccc(C(F)(F)F)cc3)c2)c(-c2cccc(O)c2)n1
active: [1] 8.04% | [15] -0.263%
inactive: [2] 58.5% | [3] 72.2% | [4] 50.5% | [5] 86.3% | [6] 71.4% | [7] 68.1% | [8] 47.3% | [9] 56.7% | [17] 32.1% | [11] 63.3% | [12] 25.9% | [13] 17.3% | [14] 29.5% | [16] 41.8%

COc1ccc(/C=C2/C(=O)NC(SCC(=O)N3CCN(c4cc5c(cc4F)c(=O)c(C(=O)O)cn5C4CC4)CC3)=NC2N)cc1OC (stereo unspecified)
inactive: [1] 108% | [2] 106% | [3] 104% | [4] 107% | [5] 121% | [6] 107% | [7] 107% | [8] 105% | [9] 104% | [17] 110% | [11] 104% | [12] 105% | [14] 105% | [15] 99.7% | [16] 106%

C1=Cc2ccccc2N(c2nnc(-c3ccccc3)o2)c2ccccc21
inactive: [1] 32.3% | [2] 95.4% | [3] 98.2% | [4] 92.1% | [5] 114% | [6] 92.9% | [7] 107% | [8] 102% | [9] 92.2% | [17] 100% | [11] 87.9% | [12] 99.9% | [13] 87.6% | [14] 66.6% | [15] 121% | [16] 92.3%

Cc1[nH]c2ccc(F)cc2c1CCNC(=O)C1CCN(C(=O)c2ccccc2)C1 (stereo unspecified)
inactive: [1] 96.3% [25 µM] | [2] 101% [25 µM] | [3] 81.8% [25 µM] | [4] 85.5% [25 µM] | [6] 90.4% [25 µM] | [7] 101% [25 µM] | [8] 90.9% [25 µM] | [9] 97.6% [25 µM] | [17] 69.5% [25 µM] | [10] 94.7% [25 µM] | [11] 99.3% [25 µM] | [12] 102% [25 µM] | [13] 90.9% [25 µM] | [14] 99.7% [25 µM] | [15] 106% [25 µM] | [16] 102% [25 µM]

O=C(NCCNc1nccc(-n2ccc3cccnc32)n1)c1ccc(C(F)(F)F)cc1
inactive: [1] 105% | [2] 103% | [3] 106% | [4] 100% | [5] 99.7% | [6] 103% | [7] 109% | [8] 106% | [9] 105% | [17] 102% | [11] 99.9% | [12] 103% | [13] 95.6% | [14] 100% | [15] 120% | [16] 100%

C=C1CCC2C3(C)COC(C)(C)OC3CCC2(C)C1C/C=C1/C(=O)OCC1Oc1ccccc1OC (stereo unspecified)
inactive: [1] 28.9% | [2] 81.1% | [3] 101% | [4] 60.7% | [5] 114% | [6] 76.2% | [7] 31.3% | [8] 113% | [9] 85.6% | [17] 54.3% | [11] 68.6% | [12] 21.4% | [13] 30.2% | [14] 73.3% | [15] 122% | [16] 97.9%

O=C1c2c(Cl)c(Cl)c(Cl)c(Cl)c2C(=O)C2(Cl)CC=CCC12Cl (stereo unspecified)
inactive: [3] 95.7% | [5] 105% | [8] 46.7% | [9] 32.7% | [10] 43.6% | [11] 21.5%
active: [18] -32.2% | [2] -34.9% | [4] -59.1% | [6] -58.7% | [7] -93.5% | [17] -38.3% | [12] -68.7% | [13] -57.5% | [14] -90.2% | [15] -43% | [16] -6.67%

COc1cc(-c2nn(-c3cccc(NC(=O)Nc4cccc(C(F)(F)F)c4)c3)cc2-c2ccncc2)ccc1Cl
inactive: [3] 28.2% | [4] 11.1% | [6] 14%
active: [18] -14.8% | [2] -36.2% | [5] 4.13% | [7] -42% | [8] -13.7% | [9] -11.9% | [17] -4.03% | [10] -15.4% | [11] -50% | [12] 8.92% | [13] -6.3% | [14] 0.0611% | [15] -18.4% | [16] -27.8%
